Records with an inconclusive call do not appear. Active and inactive are the calls of the source. How the source made its calls, unless noted: active means hit-call score of the fitted dose curve at least 0.9, where 1 is the maximum; inactive means score below 0.9.
What was measured:
[1] = target: Oxysterols receptor LXR-alpha (Homo sapiens) (UniProt Q13133); assay: ATG_LXRa_TRANS: Attagene TRANS-FACTORIAL HepG2 Assay for human Liver X Receptor alpha (LXRa) (AID 2282980; active means hit-call score of the fitted dose curve at least 0.9, where 1 is the maximum); details: HepG2 Attagene TRANS reporter, LXRa transactivation
Sequence of Oxysterols receptor LXR-alpha (Homo sapiens) (Q13133 whole entry, looked up, the tested form may be a part): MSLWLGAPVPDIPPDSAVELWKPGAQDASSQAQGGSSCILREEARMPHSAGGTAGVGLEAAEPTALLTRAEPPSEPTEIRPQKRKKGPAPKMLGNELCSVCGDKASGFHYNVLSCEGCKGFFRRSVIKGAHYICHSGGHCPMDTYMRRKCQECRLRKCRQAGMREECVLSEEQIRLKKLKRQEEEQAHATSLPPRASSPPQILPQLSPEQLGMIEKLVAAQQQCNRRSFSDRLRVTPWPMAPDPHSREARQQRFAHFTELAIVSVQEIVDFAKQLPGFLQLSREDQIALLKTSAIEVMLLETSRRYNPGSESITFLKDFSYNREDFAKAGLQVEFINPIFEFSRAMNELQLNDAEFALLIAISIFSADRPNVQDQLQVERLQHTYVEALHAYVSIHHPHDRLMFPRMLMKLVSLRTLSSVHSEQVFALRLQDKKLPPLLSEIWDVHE
Method in brief: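 Chemical-induced reporter mRNA measured by RT-PCR with fluorescent labelling and capillary electrophoresis after 24 h dosing of transiently transfected HepG2 cells expressing exogenous NR-Gal4 chimeras; increases scored against DMSO baseline.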

[2] = target: Oxysterols receptor LXR-beta (Homo sapiens) (UniProt P55055); assay: ATG_LXRb_TRANS: Attagene TRANS-FACTORIAL HepG2 Assay for human Liver X Receptor beta (LXRb) (AID 2282981; active means hit-call score of the fitted dose curve at least 0.9, where 1 is the maximum); details: HepG2 Attagene TRANS GAL4-LXRb reporter, mRNA
Sequence of Oxysterols receptor LXR-beta (Homo sapiens) (P55055 whole entry, looked up, the tested form may be a part): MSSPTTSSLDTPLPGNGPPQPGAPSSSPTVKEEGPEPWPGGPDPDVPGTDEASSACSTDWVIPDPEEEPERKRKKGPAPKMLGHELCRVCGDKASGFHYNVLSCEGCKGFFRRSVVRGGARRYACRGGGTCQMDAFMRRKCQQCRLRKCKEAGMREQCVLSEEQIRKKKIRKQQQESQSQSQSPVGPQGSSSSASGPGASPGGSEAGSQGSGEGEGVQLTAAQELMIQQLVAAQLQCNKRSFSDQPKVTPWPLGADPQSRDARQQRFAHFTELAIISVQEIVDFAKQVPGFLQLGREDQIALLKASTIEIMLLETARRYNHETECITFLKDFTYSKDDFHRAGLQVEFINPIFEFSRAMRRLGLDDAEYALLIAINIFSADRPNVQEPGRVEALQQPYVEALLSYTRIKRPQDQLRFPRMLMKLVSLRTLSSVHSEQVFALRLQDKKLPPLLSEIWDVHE
Method in brief: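 Multiplexed reporter assay, HepG2, 24 h dosing. Fluorescence of labelled RT-PCR products after capillary electrophoresis gives transcript level; positive fitting direction relative to DMSO.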

[3] = target: Hepatocyte nuclear factor 4-alpha (Homo sapiens) (UniProt P41235); assay: ATG_HNF4a_TRANS: Attagene TRANS-FACTORIAL HepG2 Assay for human Hepatocyte Nuclear Factor 4 alpha (HNF4a) (AID 2282982; active means hit-call score of the fitted dose curve at least 0.9, where 1 is the maximum); details: HepG2 HNF4a transactivation reporter, mRNA readout
Sequence of Hepatocyte nuclear factor 4-alpha (Homo sapiens) (P41235 whole entry, looked up, the tested form may be a part): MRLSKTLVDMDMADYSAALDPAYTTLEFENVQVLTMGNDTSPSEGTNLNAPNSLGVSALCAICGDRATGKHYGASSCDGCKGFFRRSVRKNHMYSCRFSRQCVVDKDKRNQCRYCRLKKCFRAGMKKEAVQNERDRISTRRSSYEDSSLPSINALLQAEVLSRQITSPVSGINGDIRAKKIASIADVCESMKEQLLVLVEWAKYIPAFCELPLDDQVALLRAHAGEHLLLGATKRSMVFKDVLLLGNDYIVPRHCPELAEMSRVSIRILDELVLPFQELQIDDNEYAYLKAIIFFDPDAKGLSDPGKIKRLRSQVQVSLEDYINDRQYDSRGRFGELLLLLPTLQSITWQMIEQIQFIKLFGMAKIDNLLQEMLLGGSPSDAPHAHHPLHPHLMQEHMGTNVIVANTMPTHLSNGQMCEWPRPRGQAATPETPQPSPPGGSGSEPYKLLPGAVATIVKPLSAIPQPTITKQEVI
Method in brief: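 Endpoint reflects transcriptional activation of a GAL4-UAS reporter by an HNF4a-GAL4 chimera in transfected HepG2 cells, 24 h post-dosing. Fluorescence from RT-PCR products separated by capillary electrophoresis; DMSO baseline.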

[4] = ATG_M_32_TRANS: Attagene TRANS-FACTORIAL HepG2 Assay for M32 Transcription Factor (Internal Marker) (AID 2282984; active means hit-call score of the fitted dose curve at least 0.9, where 1 is the maximum;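 further: transcript level of a background control reporter unit measured by RT-PCR and capillary electrophoresis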); details: HepG2 Attagene TRANS M32 internal marker reporter
Method in brief: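 Internal-marker readout from a multiplexed transcription reporter panel. HepG2 cells were transfected with GAL4-UAS reporter units, treated 24 hours, and reporter transcript levels determined by fluorescence after RT-PCR and capillary separation.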

[5] = target: Nuclear receptor subfamily 4 group A member 2 (Homo sapiens) (UniProt P43354); assay: ATG_NURR1_TRANS: Attagene TRANS-FACTORIAL HepG2 Assay for human Nuclear Receptor Related Protein 1 (NURR1) (AID 2282985; active means hit-call score of the fitted dose curve at least 0.9, where 1 is the maximum); details: HepG2 Attagene TRANS reporter, mRNA readout
Sequence of Nuclear receptor subfamily 4 group A member 2 (Homo sapiens) (P43354 whole entry, looked up): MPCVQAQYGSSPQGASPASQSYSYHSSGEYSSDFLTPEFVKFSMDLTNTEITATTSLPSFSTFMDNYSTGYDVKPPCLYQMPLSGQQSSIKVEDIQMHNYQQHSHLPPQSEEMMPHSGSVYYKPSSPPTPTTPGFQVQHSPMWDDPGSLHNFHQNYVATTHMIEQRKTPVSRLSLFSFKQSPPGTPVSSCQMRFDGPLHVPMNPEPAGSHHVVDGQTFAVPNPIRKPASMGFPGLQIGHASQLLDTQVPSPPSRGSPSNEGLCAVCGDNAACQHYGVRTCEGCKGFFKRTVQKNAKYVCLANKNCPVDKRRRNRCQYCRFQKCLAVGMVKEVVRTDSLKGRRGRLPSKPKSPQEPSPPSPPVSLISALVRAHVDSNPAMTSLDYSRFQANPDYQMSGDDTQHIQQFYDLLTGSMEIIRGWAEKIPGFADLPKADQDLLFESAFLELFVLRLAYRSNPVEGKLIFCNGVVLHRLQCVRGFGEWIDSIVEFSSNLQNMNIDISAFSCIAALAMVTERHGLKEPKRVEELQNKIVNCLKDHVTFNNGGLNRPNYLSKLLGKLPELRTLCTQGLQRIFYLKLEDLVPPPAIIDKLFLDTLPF
Method in brief: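 Endpoint: reporter mRNA increase relative to DMSO. HepG2 cells transfected with reporter units, treated 24 h; RNA processed by RT-PCR, labelling, HpaI digestion and capillary electrophoresis.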

[6] = target: Transcriptional activator Myb (Homo sapiens) (UniProt P10242); assay: ATG_Myb_CIS: Attagene CIS-FACTORIAL HepG2 Assay for human Myeloblastosis (Myb) Proto-Oncogene Transcription Factor (AID 2282986); details: HepG2 Attagene CIS-FACTORIAL Myb reporter transcription; actives raise or lower the signal
Sequence of Transcriptional activator Myb (Homo sapiens) (P10242 whole entry, looked up): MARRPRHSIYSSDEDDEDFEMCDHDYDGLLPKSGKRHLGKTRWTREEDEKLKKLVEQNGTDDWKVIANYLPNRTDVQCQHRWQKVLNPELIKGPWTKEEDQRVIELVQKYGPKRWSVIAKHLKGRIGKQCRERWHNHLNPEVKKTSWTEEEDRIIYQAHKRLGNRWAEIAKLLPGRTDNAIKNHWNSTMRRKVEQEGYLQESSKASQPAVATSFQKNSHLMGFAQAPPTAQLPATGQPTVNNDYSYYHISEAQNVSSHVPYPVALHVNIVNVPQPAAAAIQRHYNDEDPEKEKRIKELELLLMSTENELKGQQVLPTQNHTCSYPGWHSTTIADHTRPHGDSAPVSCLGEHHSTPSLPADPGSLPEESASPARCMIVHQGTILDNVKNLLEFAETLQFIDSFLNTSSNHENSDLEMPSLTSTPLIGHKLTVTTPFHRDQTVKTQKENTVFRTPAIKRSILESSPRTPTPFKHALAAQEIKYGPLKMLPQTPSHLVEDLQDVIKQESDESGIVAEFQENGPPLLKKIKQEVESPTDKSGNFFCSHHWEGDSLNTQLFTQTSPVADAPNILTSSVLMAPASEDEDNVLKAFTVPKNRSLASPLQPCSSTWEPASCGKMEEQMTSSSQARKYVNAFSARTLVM
Method in brief: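 Reporter mRNA is quantified by RT-PCR and capillary electrophoresis 24 h after dosing HepG2 cells transfected with cis-regulated reporter units, which track endogenous transcription factor activity. Gain and loss of signal are fitted versus DMSO baseline.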

[7] = target: Nuclear respiratory factor 1 (Homo sapiens) (UniProt Q16656); assay: ATG_NRF1_CIS: Attagene CIS-FACTORIAL HepG2 Assay for human Nuclear Respiratory Factor 1 (NRF1) Orphan Gene (AID 2282987); details: HepG2 NRF1 cis-element reporter, Attagene multiplex; actives raise or lower the signal
Sequence of Nuclear respiratory factor 1 (Homo sapiens) (Q16656 whole entry, looked up): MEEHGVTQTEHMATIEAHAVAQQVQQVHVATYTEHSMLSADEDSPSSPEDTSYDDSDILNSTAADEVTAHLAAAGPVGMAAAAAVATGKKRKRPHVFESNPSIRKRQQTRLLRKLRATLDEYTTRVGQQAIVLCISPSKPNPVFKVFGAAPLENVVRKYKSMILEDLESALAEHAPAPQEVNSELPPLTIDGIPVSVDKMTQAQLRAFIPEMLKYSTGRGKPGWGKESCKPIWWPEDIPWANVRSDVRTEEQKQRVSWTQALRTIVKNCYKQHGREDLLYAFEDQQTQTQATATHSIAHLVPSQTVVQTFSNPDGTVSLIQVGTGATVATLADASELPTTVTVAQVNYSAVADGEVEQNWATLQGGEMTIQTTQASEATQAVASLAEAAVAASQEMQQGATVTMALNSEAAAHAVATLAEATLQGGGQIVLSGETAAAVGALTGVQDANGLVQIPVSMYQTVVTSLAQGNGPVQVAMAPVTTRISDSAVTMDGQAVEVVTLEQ
Method in brief: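 Endogenous NRF1-driven reporter transcription in transfected HepG2 cells after 24 h treatment. Readout: RT-PCR products, 6-FAM labelled and resolved by capillary electrophoresis; changes fitted both directions relative to DMSO.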

[8] = ATG_NFI_CIS: Attagene CIS-FACTORIAL HepG2 Assay for human Nuclear Factor I (NFI) (AID 2282989); details: HepG2 cis-regulatory reporter, NFI response element transcription; actives raise or lower the signal
Method in brief: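 Transient MRTU transfection of HepG2 → 24 h chemical dosing → total RNA, oligo(dT) RT → PCR, 6-FAM primer extension, HpaI cut → capillary electrophoresis. Endpoint fitted bidirectionally relative to DMSO.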

[9] = target: Myc proto-oncogene protein (Homo sapiens) (UniProt P01106); assay: ATG_Myc_CIS: Attagene CIS-FACTORIAL HepG2 Assay for human Myelocytomatosis (Myc) Proto-Oncogene Transcription Factor (AID 2282990); details: HepG2, Attagene cis-reporter transcription factor activity; actives raise or lower the signal
Sequence of Myc proto-oncogene protein (Homo sapiens) (P01106 whole entry, looked up, the tested form may be a part): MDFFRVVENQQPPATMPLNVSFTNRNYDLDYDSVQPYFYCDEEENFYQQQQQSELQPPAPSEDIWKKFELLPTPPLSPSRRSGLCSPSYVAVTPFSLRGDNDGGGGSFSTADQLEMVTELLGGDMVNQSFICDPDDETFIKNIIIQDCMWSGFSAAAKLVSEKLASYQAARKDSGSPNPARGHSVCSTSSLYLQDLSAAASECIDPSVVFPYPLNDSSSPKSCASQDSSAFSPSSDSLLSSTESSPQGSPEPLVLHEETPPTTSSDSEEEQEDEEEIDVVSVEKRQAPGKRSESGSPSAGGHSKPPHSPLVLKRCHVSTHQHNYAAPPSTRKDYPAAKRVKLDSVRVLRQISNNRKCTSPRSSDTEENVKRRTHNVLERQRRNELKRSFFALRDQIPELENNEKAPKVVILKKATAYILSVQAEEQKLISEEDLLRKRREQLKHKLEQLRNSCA
Method in brief: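 Fluorescence intensity of reporter-specific cDNA fragments, separated by capillary electrophoresis, gives the signal. Transfected HepG2 cells carrying cis-promoter reporter constructs are incubated with compound for 24 h; DMSO serves as baseline.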

[10] = ATG_NRF2_ARE_CIS: Attagene CIS-FACTORIAL HepG2 Assay for human Nuclear Factor Erythroid 2 Related Factor 2 (NFR2) response to Antioxidant Response Elements (ARE) (AID 2282992); details: HepG2 Attagene ARE/NRF2 reporter, transcription factor activity; actives raise or lower the signal
Method in brief: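 Endogenous transcription factor activity read out as reporter transcript levels (RT-PCR plus capillary electrophoresis, fluorescence) in transiently transfected HepG2 cells. Measured at 24 h after dosing; gain or loss of signal fitted versus DMSO.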

[11] = ATG_Oct_MLP_CIS: Attagene CIS-FACTORIAL HepG2 Assay for human Octamer-Binding Transcription Factor (Oct) (AID 2282993); details: HepG2 Attagene cis-factorial Oct reporter, mRNA; actives raise or lower the signal
Method in brief: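 Transient MRTU transfection of HepG2 → 24 h compound treatment → RNA isolation, reverse transcription, PCR → 6-FAM primer extension, HpaI digest → capillary electrophoresis. Activity fitted both directions against DMSO.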

[12] = target: Cellular tumor antigen p53 (Homo sapiens) (UniProt P04637); assay: ATG_p53_CIS: Attagene CIS-FACTORIAL HepG2 Assay for human p53 Transcription Factor (AID 2282994); details: HepG2 p53 cis-element reporter, Attagene mRNA; actives raise or lower the signal
Sequence of Cellular tumor antigen p53 (Homo sapiens) (P04637 whole entry, looked up): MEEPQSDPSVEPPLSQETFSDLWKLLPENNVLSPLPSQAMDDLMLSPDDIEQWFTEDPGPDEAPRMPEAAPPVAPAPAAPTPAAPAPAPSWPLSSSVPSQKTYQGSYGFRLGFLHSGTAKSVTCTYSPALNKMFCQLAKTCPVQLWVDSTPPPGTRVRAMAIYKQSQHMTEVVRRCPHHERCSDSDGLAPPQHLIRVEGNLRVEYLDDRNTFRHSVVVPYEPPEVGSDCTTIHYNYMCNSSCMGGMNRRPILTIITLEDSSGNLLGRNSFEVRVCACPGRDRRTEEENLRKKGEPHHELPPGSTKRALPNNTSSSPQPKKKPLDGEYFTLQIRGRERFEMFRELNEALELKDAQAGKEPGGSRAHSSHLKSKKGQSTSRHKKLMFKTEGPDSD
Method in brief: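 Endogenous p53 activity read in transiently transfected HepG2 from a cis-element-driven reporter transcript after 24 h exposure. RNA reverse-transcribed, PCR-amplified, fluorescently labelled and sized by capillary electrophoresis; gain or loss fitted against DMSO baseline.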

[13] = BSK_3C_TissueFactor: BioMAP Diversity Plus: 3C Assay for Tissue Factor Biomarker Activity (AID 2282997); details: BioMAP 3C HUVEC, tissue factor biomarker readout; actives raise or lower the signal
Method in brief: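 Tissue factor on primary human umbilical vein endothelium was read by ELISA 24 h after dosing, gain or loss relative to DMSO. Cytotoxicity ran alongside via SRB (0.1%, TCA-fixed, 560 nm).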

[14] = BSK_3C_uPAR: BioMAP Diversity Plus: 3C Assay for Urokinase-type plasminogen activator receptor (uPAR) Biomarker Activity (AID 2282998); details: BioMAP 3C HUVEC, uPAR biomarker ELISA; actives raise or lower the signal
Method in brief: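 ELISA readout of uPAR on human vascular endothelium (umbilical vein primary cells), taken 24 h after chemical dosing. Increases and decreases are both fitted relative to DMSO vehicle.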

[15] = BSK_3C_VCAM1: BioMAP Diversity Plus: 3C Assay for Vascular cell adhesion molecule 1 (VCAM1) Biomarker Activity (AID 2282999); details: BioMAP 3C HUVEC, VCAM1 ELISA, cytokine-stimulated; actives raise or lower the signal
Method in brief: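 HUVEC primary cells, 24 h compound exposure; VCAM-1 by ELISA; gain/loss of signal fitted bidirectionally vs DMSO baseline.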

[16] = BSK_4H_Eotaxin3: BioMAP Diversity Plus: 4H Assay for Eotaxin 3 Biomarker Activity (AID 2283000); details: primary human endothelial cells (HUVEC); actives raise or lower the signal
Method in brief: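 Human umbilical vein endothelial cells (BSK_4H system) dosed with test chemical; Eotaxin-3 (CCL26) measured by ELISA 24 h after dosing. Bidirectional curve fitting relative to DMSO negative control as baseline.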

[17] = target: human Peroxisome Proliferator-activated Receptor alpha (PPARa), PPARA (gene 5465) (UniProt Q07869); assay: ATG_PPARa_TRANS: Attagene TRANS-FACTORIAL HepG2 Assay for human Peroxisome Proliferator-activated Receptor alpha (PPARa) (AID 2283001; active means hit-call score of the fitted dose curve at least 0.9, where 1 is the maximum;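 on AC50: potency for gain of reporter signal over DMSO so agonist or activator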)
Sequence of human Peroxisome Proliferator-activated Receptor alpha (PPARa), PPARA (gene 5465) (Q07869 whole entry, looked up): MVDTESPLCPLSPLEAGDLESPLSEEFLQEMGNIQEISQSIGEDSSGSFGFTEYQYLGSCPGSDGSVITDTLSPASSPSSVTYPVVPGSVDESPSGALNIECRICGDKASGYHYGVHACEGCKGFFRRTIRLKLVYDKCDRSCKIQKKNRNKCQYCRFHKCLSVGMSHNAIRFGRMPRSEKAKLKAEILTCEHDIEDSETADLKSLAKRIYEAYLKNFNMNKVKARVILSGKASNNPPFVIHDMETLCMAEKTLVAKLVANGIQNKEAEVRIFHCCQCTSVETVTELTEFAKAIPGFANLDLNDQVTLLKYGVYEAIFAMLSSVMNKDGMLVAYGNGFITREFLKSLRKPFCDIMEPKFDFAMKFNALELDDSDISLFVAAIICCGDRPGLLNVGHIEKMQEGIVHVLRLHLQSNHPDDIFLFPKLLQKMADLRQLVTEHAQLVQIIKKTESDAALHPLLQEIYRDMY
Method in brief: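 HepG2, transient MRTU transfection, 24 h treatment. RT-PCR → FAM labelling → capillary electrophoresis. Fit vs DMSO, positive direction.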

[18] = target: human Peroxisome Proliferator-activated Receptor delta (PPARd), PPARD (gene 5467) (UniProt Q03181); assay: ATG_PPARd_TRANS: Attagene TRANS-FACTORIAL HepG2 Assay for human Peroxisome Proliferator-activated Receptor delta (PPARd) (AID 2283002; active means hit-call score of the fitted dose curve at least 0.9, where 1 is the maximum)
Sequence of human Peroxisome Proliferator-activated Receptor delta (PPARd), PPARD (gene 5467) (Q03181 whole entry, looked up, the tested form may be a part): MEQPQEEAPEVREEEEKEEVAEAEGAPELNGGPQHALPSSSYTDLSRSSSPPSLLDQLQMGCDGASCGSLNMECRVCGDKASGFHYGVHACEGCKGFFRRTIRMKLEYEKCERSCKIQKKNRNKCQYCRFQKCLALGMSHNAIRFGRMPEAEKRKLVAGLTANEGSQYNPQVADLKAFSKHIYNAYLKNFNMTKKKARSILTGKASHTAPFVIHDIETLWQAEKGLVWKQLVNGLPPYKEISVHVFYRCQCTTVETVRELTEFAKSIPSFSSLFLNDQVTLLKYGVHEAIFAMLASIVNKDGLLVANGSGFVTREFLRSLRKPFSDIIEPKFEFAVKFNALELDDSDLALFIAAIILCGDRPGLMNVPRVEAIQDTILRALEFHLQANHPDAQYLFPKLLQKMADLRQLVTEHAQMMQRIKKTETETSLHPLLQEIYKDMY
Method in brief: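 Fluorescence from capillary electrophoresis of labelled RT-PCR reporter fragments gives the signal; DMSO sets baseline. Cells: HepG2 transiently carrying GAL4-UAS reporter units plus chimeric nuclear receptor-Gal4 proteins, exposed to chemicals for 24 h.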

[19] = ATG_M_06_TRANS: Attagene TRANS-FACTORIAL HepG2 Assay for M06 Transcription Factor (Internal Marker) (AID 2282983; active means hit-call score of the fitted dose curve at least 0.9, where 1 is the maximum); details: HepG2 Attagene TRANS M06 internal marker reporter
Method in brief: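 Background-control reporter readout: after 24 h chemical exposure of transiently transfected HepG2 (GAL4-UAS reporter units), mRNA quantified by RT-PCR with fluorescent labeling and capillary electrophoresis. Gain-of-signal fitting against DMSO baseline.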

[20] = ATG_NF_kB_CIS: Attagene CIS-FACTORIAL HepG2 Assay for human Nuclear Factor Kappa B (NF-kB) (AID 2282991); details: HepG2 Attagene cis-factorial NF-kB reporter mRNA; actives raise or lower the signal
Method in brief: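 Readout is reporter transcript level, gain or loss versus DMSO, measured 24 h post-dose via RT-PCR, fluorescent labelling and capillary electrophoresis. Human HepG2 liver cells carried transiently transfected CIS reporter constructs reflecting endogenous factors.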

Measured: AC50

CCCCC(CC)COC(=O)CCCCCCCCC(=O)OCC(CC)CCCC (stereo not given)
not listed: [19] | [20]
inactive: all other assays above

COC(=O)c1ccccc1O
active: [1] 25.8 µM | [2] 25.5 µM | [11] 59.6 µM
not listed: [3] | [6] | [17]
inactive: all other assays above

Cc1[nH]cnc1C[C@H]1CCc2c(C)c3ccccc3n2C1=O
active: [7] 13.1 µM | [11] 21 µM | [12] 7.45 µM | [14] 27.4 µM | [16] 29.6 µM
not listed: [3] | [20]
inactive: all other assays above

O=C1CCCCCN1
active: [17] 3.37 µM
not listed: [3] | [4] | [6]
inactive: all other assays above

COCCOc1cc2cc(C(=O)NC3CCN(C(C)C)CC3)n(CC(=O)Nc3ccc(Cl)cn3)c2cn1
active: [20] 180 µM | [10] 72.9 µM | [11] 119 µM
not listed: [2] | [5] | [6] | [18]
inactive: all other assays above

Nc1nc2ncc(CNc3ccc(C(=O)N[C@@H](CCC(=O)O)C(=O)O)cc3)nc2c(=O)[nH]1
not listed: [3] | [4] | [5] | [17] | [18] | [19]
inactive: all other assays above

CC(C)CCCCCCCOC(=O)CCCCC(=O)OCCCCCCCC(C)C
not listed: [2] | [5] | [17] | [18] | [19]
inactive: all other assays above

From PubChem BioAssay (EPA / NIEHS)
